± gives the standard deviation of the averaged measurements.

Test [1] has as its system Escherichia coli Nissle 1917. Description: area under OmniLog respiration curve over 48 h (OmniLog units x h); higher = more growth / nutrient utilisation; extreme values may be limits of the assay. The conditions noted are these: incubation: 48 h, 37 °C.
The test system of test [2] is Escherichia coli Nissle 1917. Description: DuctApe activity index of respiration/growth curve (0 no growth to 9 maximum) (index 0-9); higher = more growth / nutrient utilisation, active = 3 or more; extreme values may be limits of the assay. Particulars: incubation: 48 h, 37 °C.
[3] abbreviates: nutrient role: sole nitrogen source (pyruvate carbon).
[4] abbreviates: nutrient role: sole phosphorus source (pyruvate carbon).
[5] abbreviates: nutrient role: sole sulfur source (pyruvate carbon).
Where [6] appears, read: nutrient role: C-Source, carboxylic acid.
The mark [7] stands for this setting: nutrient role: C-Source, carbohydrate.
[8] abbreviates: nutrient role: N-Source, inorganic.
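Wherever DuctApe activity index of respiration/growth curve (0 no growth to 9 maximum) is given: biolog PM4 phosphorus and sulfur plates, tetrazolium violet dye reduction read in the OmniLog every 15 min, kinetic curves scored by DuctApe, each plate run in triplicate.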

`CCN` [Ethylamine]: the “area under OmniLog respiration curve” value in test [1] (setting [3]) was determined as 8.5 ± 6.5. Further, in test [2] (setting [3]), the DuctApe activity index is 0 (inactive).
For `CN(CC(=O)O)C(=N)NP(=O)(O)O` [Phosphocreatine], the “area under OmniLog respiration curve” value in test [1] (setting [4]) is 8760 ± 510. Also, the DuctApe activity index in test [2] (setting [4]) is 8.67 (active).
Turning to `NCC(O)c1ccc(O)cc1` (racemic) [D,L-Octopamine], in test [1] (nutrient role: C-Source, amine), the “area under OmniLog respiration curve” value stood at 6.75 ± 3.5. Besides, the DuctApe activity index in test [2] (nutrient role: C-Source, amine) was 0 (inactive).
`O=PO` [Hypophosphite]: the “area under OmniLog respiration curve” value in test [1] (setting [4]) came to 2600 ± 590. The DuctApe activity index in test [2] (setting [4]) is 4 (active).
Turning to `OP(O)(O)=S` [Thiophosphate], the “area under OmniLog respiration curve” value came to 9350 ± 660 in test [1] (setting [4]) and 6760 ± 260 in test [1] (setting [5]). The results for the DuctApe activity index in test [2] (setting [4]) and in test [2] (setting [5]) were 8.67 (active) and 7 (active), respectively.
With `O=C(O)CC(Br)C(=O)O` (configuration not stated) [Bromosuccinic acid], the “area under OmniLog respiration curve” value in test [1] (setting [6]) was 7400 ± 380. Further, the DuctApe activity index in test [2] (setting [6]) is 8 (active).
Take `CCOP(=O)(OCC)OCC` [Triethyl Phosphate]: in test [1] (setting [4]), the “area under OmniLog respiration curve” value came to 4.72. Besides, the DuctApe activity index in test [2] (setting [4]) was 0 (inactive).
Consider `NCCc1ccccc1` [Phenylethylamine], for which the “area under OmniLog respiration curve” value in test [1] (nutrient role: C-Source, amine) was 5.51 ± 1.4. Also, the DuctApe activity index in test [2] (nutrient role: C-Source, amine) was 0 (inactive).
Consider `CCSCCC(N)C(=O)O` (racemic) [DL-Ethionine], for which the “area under OmniLog respiration curve” value in test [1] (setting [5]) was determined as 286 ± 250. For the same compound, the DuctApe activity index in test [2] (setting [5]) is 0 (inactive).
In the case of `NCCc1ccc(O)cc1` [Tyramine], the “area under OmniLog respiration curve” value in test [1] (nutrient role: C-Source, amine) came to 33 ± 46; in test [1] (setting [3]), 35.9 ± 54. The DuctApe activity index in test [2] (nutrient role: C-Source, amine) is 0 (inactive); in test [2] (setting [3]), 0 (inactive).
Turning to `O=C1NC(=O)C(=O)C(=O)N1` [Alloxan], in test [1] (setting [3]), the “area under OmniLog respiration curve” value worked out at 402 ± 390. Further, the DuctApe activity index in test [2] (setting [3]) was 1.67 (inactive).
`O=C(O)CCCO` [g-Hydroxybutyric acid]: in test [1] (setting [6]), the “area under OmniLog respiration curve” value came out at 5800 ± 210. Besides, the DuctApe activity index in test [2] (setting [6]) is 7 (active).
As for `NCCc1ccccc1` [b-Phenylethylamine], the “area under OmniLog respiration curve” value in test [1] (setting [3]) worked out at 11.4 ± 12. Further, in test [2] (setting [3]), the DuctApe activity index was 0 (inactive).
As to `NCCP(=O)(O)O` [2-Aminoethyl Phosphonic acid], the “area under OmniLog respiration curve” value in test [1] (setting [4]) was 8180 ± 390. In addition, in test [2] (setting [4]), the DuctApe activity index was 8 (active).
Consider `N#C[C@H](O[C@@H]1O[C@H](CO[C@@H]2O[C@H](CO)[C@@H](O)[C@H](O)[C@H]2O)[C@@H](O)[C@H](O)[C@H]1O)c1ccccc1` [Amygdalin], for which, in test [1] (setting [7]), the “area under OmniLog respiration curve” value was 4.97 ± 0.43. Also, in test [2] (setting [7]), the DuctApe activity index is 0 (inactive).
For the compound `OP(O)(=S)S` [Dithiophosphate], the “area under OmniLog respiration curve” value in test [1] (setting [4]) amounted to 9000 ± 660; in test [1] (setting [5]), 7150 ± 210. The DuctApe activity index was 8.67 (active) in test [2] (setting [4]) and 7.67 (active) in test [2] (setting [5]).
As to `O=[N+]([O-])O` [Nitrate], the “area under OmniLog respiration curve” value in test [1] (setting [8]) amounted to 4.72. Also, in test [2] (setting [8]), the DuctApe activity index was 0 (inactive).
Regarding `CN` [Methylamine], in test [1] (setting [3]), the “area under OmniLog respiration curve” value came to 61 ± 97. In addition, the DuctApe activity index in test [2] (setting [3]) is 0 (inactive).

Source of the values: the supplement of paper PMC9801561.
